In the supplement of paper PMC11732987, “Enantioselective OTUD7B fragment discovery through chemoproteomics screening and high-throughput optimisation” (Communications Chemistry, 2025):

Columns and labels:
Test in all cases: log2 ratio of Biotin-Ahx-Ub-VS probe labelling (fragment/DMSO); higher = less target engagement (more negative = stronger competition), active = hit call of the paper (q ≤ 0.05, log2 ratio ≤ -1)
Settings in all cases: compound concentration: 200 uM; treatment time: 3 h
[1] = molecular target: USP34 (UniProt Q70CQ2)
In short: (§1)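 In triplicate, 495 µg of HEK293T lysate per sample was incubated with fragment at 200 µM or vehicle for 3 h. Biotin-Ahx-Ub-VS was then added to 0.5 µM final for 1 h, and labelled DUBs were captured with NeutrAvidin, digested with LysC and trypsin, and measured by diaPASEF LC-MS/MS. Data are average log2 fragment/vehicle ratios by unpaired t-test from global-median-normalised Spectronaut label-free quantities, restricted to proteins with ≥2 unique peptides.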

[2] = molecular target: T1, USP36 (UniProt Q9P275)
T1 sequence (whole entry): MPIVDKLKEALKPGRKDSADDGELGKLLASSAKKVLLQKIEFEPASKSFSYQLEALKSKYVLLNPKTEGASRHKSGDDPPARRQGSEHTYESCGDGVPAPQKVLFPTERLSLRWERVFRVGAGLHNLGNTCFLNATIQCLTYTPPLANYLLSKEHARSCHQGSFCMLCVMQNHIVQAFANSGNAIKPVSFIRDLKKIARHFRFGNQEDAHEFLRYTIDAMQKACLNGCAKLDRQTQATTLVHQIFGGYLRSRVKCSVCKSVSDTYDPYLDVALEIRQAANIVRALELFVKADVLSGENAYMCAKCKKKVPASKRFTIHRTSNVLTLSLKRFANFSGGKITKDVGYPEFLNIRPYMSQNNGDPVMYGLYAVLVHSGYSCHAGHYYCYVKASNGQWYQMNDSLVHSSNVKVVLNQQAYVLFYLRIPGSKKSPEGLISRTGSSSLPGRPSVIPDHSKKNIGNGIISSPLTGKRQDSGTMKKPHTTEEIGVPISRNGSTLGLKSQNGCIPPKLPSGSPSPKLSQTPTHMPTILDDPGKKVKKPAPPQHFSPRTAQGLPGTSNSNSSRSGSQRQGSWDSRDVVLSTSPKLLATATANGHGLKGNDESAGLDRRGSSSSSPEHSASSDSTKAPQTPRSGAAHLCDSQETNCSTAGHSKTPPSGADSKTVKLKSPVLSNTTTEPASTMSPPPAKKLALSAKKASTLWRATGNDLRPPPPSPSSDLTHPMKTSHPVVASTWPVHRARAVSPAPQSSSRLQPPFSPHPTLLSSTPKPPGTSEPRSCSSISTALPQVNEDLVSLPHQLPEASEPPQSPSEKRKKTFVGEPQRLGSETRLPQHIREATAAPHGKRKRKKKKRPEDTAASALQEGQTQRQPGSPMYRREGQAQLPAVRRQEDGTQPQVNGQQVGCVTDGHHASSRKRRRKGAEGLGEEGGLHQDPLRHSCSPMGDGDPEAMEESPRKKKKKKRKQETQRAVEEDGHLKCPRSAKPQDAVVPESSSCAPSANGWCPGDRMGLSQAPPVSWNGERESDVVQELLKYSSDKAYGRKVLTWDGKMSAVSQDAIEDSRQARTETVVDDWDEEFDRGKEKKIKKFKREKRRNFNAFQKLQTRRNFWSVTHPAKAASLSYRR
In short: as §1

[3] = molecular target: T2, USP38 (UniProt Q8NB14)
T2 sequence (whole entry): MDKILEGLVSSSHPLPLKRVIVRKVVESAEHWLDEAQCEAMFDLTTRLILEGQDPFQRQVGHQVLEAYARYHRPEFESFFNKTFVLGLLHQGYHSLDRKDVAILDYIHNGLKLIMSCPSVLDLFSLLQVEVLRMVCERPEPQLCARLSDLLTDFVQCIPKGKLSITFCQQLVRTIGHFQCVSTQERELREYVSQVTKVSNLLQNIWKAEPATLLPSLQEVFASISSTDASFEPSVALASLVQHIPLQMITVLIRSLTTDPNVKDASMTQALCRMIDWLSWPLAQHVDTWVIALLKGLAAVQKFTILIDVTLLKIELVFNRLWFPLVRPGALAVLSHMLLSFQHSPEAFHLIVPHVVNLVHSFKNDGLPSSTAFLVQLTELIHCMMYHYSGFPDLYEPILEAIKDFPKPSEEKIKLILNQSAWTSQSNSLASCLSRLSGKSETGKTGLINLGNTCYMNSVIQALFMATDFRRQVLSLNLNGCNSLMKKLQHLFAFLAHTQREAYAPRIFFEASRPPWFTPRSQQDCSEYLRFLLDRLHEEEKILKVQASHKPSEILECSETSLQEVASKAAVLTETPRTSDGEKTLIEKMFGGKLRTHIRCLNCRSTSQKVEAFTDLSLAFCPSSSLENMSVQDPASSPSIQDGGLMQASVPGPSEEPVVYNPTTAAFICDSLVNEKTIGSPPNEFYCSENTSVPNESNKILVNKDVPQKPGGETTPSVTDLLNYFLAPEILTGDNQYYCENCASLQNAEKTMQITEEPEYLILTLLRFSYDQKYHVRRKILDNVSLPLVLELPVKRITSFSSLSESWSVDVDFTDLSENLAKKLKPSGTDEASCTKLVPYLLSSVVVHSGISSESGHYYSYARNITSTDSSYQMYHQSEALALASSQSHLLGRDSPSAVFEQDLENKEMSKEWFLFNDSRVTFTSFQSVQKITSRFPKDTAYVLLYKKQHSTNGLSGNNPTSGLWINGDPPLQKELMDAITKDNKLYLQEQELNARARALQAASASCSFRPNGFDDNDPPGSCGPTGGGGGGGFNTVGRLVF
In short: as §1

[4] = molecular target: T3, USP39 (UniProt Q53GS9)
T3 sequence (whole entry): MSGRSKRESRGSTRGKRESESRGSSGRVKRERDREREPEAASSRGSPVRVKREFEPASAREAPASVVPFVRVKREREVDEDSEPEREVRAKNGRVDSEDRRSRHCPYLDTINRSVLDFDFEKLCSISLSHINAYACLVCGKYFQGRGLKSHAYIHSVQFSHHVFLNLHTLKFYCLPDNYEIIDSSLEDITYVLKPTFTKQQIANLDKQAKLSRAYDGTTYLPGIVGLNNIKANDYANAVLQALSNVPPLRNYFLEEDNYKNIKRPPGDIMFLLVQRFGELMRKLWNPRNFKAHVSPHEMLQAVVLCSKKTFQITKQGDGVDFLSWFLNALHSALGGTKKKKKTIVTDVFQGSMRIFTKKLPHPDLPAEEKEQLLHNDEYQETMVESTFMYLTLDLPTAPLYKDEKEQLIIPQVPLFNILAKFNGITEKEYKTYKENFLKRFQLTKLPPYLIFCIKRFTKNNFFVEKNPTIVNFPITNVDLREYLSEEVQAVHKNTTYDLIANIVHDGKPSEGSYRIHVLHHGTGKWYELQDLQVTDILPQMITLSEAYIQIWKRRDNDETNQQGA
In short: as §1

[5] = molecular target: T4, USP4 (UniProt Q13107)
T4 sequence (whole entry): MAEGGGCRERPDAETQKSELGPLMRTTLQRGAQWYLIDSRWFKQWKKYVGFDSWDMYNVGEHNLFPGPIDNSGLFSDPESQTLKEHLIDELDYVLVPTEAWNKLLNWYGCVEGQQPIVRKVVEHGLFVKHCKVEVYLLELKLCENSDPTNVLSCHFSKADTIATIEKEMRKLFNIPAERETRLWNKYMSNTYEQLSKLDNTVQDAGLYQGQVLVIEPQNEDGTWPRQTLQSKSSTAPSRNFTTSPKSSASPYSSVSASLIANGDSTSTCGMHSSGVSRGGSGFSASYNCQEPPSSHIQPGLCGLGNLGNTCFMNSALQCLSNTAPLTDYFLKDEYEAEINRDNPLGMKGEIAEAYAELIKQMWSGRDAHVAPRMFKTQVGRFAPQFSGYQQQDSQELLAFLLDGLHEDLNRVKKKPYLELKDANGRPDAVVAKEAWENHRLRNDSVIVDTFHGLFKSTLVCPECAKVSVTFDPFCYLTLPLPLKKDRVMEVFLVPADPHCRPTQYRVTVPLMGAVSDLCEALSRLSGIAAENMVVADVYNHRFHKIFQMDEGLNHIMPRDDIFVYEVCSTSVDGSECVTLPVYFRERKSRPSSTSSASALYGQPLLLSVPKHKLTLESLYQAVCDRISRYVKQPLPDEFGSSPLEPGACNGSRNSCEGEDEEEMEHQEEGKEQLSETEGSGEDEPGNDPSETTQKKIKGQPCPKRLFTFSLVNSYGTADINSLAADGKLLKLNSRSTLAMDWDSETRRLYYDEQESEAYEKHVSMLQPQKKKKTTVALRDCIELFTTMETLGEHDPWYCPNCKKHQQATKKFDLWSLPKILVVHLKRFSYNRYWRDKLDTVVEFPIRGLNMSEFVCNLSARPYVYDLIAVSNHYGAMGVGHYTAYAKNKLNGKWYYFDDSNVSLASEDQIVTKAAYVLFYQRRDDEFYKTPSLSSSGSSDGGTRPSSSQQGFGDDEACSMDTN
In short: as §1

Measured: log2 ratio of Biotin-Ahx-Ub-VS probe labelling

USP34, sequence (Q70CQ2 whole entry, the tested form may be a part): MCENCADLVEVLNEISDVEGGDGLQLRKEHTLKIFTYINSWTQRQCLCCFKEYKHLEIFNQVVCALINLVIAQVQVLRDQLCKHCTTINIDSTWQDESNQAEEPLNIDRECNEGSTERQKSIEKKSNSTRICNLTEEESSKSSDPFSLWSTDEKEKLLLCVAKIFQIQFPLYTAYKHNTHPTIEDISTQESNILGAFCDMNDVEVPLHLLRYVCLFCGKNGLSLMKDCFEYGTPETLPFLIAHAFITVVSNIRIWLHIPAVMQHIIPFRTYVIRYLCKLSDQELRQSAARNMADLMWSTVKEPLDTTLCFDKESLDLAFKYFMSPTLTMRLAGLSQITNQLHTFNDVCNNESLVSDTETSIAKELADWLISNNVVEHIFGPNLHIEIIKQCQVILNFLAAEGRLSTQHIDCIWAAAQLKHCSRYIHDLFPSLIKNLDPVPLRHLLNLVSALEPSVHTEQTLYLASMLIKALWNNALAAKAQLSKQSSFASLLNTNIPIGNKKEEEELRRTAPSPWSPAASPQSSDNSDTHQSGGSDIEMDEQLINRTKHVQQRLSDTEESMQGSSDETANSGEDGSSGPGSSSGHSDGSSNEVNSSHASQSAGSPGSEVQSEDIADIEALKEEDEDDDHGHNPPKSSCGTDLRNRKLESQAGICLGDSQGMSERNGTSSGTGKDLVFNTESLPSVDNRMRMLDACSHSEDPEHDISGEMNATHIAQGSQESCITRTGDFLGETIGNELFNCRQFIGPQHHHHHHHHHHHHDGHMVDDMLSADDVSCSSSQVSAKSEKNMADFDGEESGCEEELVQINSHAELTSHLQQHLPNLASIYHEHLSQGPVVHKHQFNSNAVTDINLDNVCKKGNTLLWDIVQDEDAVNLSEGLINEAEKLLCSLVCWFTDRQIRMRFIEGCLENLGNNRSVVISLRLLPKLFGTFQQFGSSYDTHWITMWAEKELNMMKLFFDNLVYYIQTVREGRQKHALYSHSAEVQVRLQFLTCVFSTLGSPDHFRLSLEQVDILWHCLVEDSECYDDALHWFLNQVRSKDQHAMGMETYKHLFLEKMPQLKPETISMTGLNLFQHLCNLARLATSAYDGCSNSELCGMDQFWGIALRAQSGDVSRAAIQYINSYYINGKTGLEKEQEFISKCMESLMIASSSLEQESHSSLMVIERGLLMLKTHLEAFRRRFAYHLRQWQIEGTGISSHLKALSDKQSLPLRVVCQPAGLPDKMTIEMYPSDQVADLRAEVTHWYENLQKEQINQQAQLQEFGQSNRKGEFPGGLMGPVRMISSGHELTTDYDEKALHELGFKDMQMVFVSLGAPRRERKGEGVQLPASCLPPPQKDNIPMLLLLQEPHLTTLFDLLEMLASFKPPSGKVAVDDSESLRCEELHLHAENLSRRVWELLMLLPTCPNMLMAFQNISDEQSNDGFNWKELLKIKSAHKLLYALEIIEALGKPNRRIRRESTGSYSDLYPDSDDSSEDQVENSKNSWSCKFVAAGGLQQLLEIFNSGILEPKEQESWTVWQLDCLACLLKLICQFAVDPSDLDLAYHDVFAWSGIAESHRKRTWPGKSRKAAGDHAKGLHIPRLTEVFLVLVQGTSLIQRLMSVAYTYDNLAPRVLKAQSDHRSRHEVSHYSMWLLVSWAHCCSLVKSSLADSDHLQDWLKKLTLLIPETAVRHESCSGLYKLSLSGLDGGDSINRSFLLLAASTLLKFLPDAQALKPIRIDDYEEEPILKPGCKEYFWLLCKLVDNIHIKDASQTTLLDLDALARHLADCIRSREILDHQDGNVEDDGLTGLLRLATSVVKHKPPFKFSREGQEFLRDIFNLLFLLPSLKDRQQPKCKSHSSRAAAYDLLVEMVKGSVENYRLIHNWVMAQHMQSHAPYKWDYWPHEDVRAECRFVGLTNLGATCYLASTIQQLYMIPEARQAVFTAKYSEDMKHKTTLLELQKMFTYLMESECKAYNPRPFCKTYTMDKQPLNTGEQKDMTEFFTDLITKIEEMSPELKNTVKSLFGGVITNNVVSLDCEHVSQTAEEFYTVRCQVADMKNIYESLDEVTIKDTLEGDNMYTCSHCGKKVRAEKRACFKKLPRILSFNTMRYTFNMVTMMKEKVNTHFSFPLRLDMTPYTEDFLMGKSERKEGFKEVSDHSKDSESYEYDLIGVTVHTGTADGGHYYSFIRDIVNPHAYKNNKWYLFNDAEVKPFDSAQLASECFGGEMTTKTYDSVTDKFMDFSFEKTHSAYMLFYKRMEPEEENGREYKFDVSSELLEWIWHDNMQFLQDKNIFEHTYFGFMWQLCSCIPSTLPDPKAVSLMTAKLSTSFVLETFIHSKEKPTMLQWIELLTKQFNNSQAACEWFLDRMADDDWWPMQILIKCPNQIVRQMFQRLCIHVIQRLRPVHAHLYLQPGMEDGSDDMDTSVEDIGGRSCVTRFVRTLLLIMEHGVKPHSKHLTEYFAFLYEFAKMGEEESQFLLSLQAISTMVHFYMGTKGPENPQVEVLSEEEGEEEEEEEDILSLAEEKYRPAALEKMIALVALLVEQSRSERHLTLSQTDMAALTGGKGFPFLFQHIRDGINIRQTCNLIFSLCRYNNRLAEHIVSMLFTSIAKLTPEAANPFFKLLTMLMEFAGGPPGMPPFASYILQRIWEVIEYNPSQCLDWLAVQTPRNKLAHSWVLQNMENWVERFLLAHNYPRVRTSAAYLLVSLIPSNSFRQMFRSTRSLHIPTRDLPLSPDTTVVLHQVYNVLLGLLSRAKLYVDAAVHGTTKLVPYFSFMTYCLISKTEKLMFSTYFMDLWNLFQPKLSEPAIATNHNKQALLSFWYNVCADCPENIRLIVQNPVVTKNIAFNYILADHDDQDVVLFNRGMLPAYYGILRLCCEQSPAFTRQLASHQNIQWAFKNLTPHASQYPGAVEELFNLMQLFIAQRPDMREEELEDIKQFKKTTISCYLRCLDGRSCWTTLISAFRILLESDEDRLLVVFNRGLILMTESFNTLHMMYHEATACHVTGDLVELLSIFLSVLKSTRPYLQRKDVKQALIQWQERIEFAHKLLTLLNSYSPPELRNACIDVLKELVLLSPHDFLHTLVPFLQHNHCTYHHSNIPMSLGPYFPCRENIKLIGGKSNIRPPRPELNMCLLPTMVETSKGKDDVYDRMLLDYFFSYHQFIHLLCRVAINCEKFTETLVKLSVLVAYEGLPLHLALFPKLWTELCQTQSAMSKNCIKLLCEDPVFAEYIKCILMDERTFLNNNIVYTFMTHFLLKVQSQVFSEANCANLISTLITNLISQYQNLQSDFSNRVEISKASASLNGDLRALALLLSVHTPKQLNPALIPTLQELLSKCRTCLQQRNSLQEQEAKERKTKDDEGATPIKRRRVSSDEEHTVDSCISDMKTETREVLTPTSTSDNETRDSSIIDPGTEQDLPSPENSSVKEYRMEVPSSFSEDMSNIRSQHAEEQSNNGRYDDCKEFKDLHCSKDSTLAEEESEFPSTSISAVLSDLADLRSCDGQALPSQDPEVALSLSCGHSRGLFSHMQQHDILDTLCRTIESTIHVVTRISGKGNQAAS

O=C(CCl)Nc1ccc2c(c1)OC(F)(F)O2
inactive: [1] -0.119 | [2] 0.029 | [3] 0.122 | [4] 0.433 | [5] 0.0436
